Compound activity deposited in PubChem by The Scripps Research Institute Molecular Screening Center.
GALR2 agonist: GALR2 receptor agonists, primary screen, cell-based; 140,000 tested, 0.48% active; AID 803, 2007; activation, % (concentration not given with the values); GALR2-expressing cells, agonist activation read-out; in the data active means activation above about 5%, passing the limit was not always enough;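 further: 0% = vehicle buffer wells and 100% = reference agonist at full effect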
Target sequence (O43603 whole entry, looked up): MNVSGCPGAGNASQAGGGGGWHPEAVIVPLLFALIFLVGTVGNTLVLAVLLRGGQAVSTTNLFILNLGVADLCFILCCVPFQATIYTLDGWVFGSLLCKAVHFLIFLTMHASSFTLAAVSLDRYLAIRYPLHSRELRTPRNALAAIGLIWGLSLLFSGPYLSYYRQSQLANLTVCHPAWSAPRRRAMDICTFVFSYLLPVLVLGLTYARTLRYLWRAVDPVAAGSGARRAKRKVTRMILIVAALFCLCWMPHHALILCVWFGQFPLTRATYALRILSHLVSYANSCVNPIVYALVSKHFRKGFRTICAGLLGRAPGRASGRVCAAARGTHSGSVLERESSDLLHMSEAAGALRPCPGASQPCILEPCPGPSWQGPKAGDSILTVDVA
GALR2 blocker: GALR2 antagonists in receptor-expressing cells, primary screen. inhibition, % at 4 µM. AID 828, 2007. antagonist mode. 140,000 tested, 0.39% active. Galanin receptor type 2 (Homo sapiens), O43603;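 further: cells stimulated with galanin 1-16 at roughly its EC80; 0% = agonist challenge control and 100% = basal control without agonist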
S1P2 agonist: S1P2 receptor agonists, primary screen, cell-based | Sphingosine 1-phosphate receptor 2 (Homo sapiens), O95136 | S1P2-expressing cell line, agonist reporter read-out | activation, % at 4.5 µM | 97,000 tested, 0.46% active | AID 729, 2007; in the data active means activation above about 16%;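 further: 0% = vehicle low control and 100% = maximal reference agonist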
S1P2 antag: human S1P2 receptor antagonists, primary screen, cell-based. cell-based S1P2 antagonist assay, inhibition at 5 uM. inhibition, % at 5 µM. 97,000 tested, 0.21% active. AID 736, 2007; in the data active means inhibition above about 45%;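 further: CRE beta-lactamase reporter cells expressing human S1P2 stimulated with S1P; 0% = agonist at EC80 alone and 100% = agonist plus reference antagonist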
GALR2 ant conf: GALR2 antagonists, retest of hits, confirmation, cell-based; shares compounds with GALR2 blocker; GALR2-expressing cells, antagonist mode, inhibition; inhibition, % at 4 µM; 480 tested, 60% active;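 further: cells stimulated with galanin at about its EC80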
BLA inhib ctr: inhibitors of NFAT-driven beta-lactamase reporter, confirmation, counter-screen for GALR2 antagonist project, CHO NFAT-bla cells, FRET readout. inhibition, % at 4.2 µM. shares compounds with GALR2 blocker. 480 tested, 36% active. thapsigargin-stimulated;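 active means inhibition above the mean inhibition across tested compounds plus 3 SD, cut at about 27% in these data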;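 further: 0% = 500 nM thapsigargin stimulated wells and 100% = unstimulated BSA only wells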
Numbers without * were called inactive. Shown are actives, neighbours in structure and some others; about 1.2% of the full set was active somewhere. Unless noted, no stated cut-off is given here; in the data, active means inhibition above about 27%; inactive means the rest.

Results for Cc1ccc(-n2c(-c3ccc(Br)cc3)c[n+]3c2CCc2ccc4cccnc4c2-3)cc1 ?
GALR2 agonist: 1.1; GALR2 blocker: 58.7*; S1P2 agonist: -6.2; S1P2 antag: 87.5*; GALR2 ant conf: 30.9*; BLA inhib ctr: 61.3*

Results for CCOc1ccc(C(=O)N/N=C/c2ccc(-c3ccc(S(=O)(=O)Nc4ncccn4)cc3)o2)cc1 ?
GALR2 agonist: 0.6; GALR2 blocker: 3.9; S1P2 agonist: -2.3; S1P2 antag: 26.0

Results for CCC(=O)c1ccc(N2CCN(C(=O)COc3ccc(F)cc3)CC2)c(F)c1 ?
GALR2 agonist: -0.2; GALR2 blocker: 3.7; S1P2 agonist: -4.6; S1P2 antag: 9.8

What do the screens show for `Cc1cccc(C(=O)NC2CCN(C(=O)N3CCOCC3)CC2)c1`?
GALR2 agonist: 0.9; GALR2 blocker: -3.5; S1P2 agonist: 0.4; S1P2 antag: 5.7

Results for O=C1C(Nc2ccccc2)=C/C(=N/S(=O)(=O)c2cccs2)c2ccccc21 ?
GALR2 agonist: 5.5*; GALR2 blocker: 87.8*; GALR2 ant conf: 67.4*; BLA inhib ctr: 71.1*

How did CCCCCCCCNc1ncnc2ccccc12 do in these assays?
GALR2 agonist: -1.3; GALR2 blocker: 39.5*; S1P2 agonist: -3.2; S1P2 antag: 78.4*; GALR2 ant conf: 54.0*; BLA inhib ctr: 18.2

Results for Cc1ccc(CNC(=O)CCNC(=O)c2ccco2)cc1 ?
GALR2 agonist: -1.6; GALR2 blocker: -3.5; S1P2 agonist: 869.1*; S1P2 antag: -10.7

Results for CCCCCCc1cc2cc(-c3nnc(-c4ccccc4OC)o3)c(=O)oc2cc1O ?
GALR2 agonist: 2.5; GALR2 blocker: -10.5; S1P2 agonist: 7.0; S1P2 antag: -7.5

What do the screens show for `c1ccc2[nH]c(CSc3ncnc4c3oc3ccccc34)nc2c1`?
GALR2 agonist: 0.7; GALR2 blocker: 4.4; S1P2 agonist: 31.6*; S1P2 antag: -28.0

Results for Cc1ccc(-c2nnc(CSc3nc(C(C)C)nc4sc(C)c(C)c34)o2)cc1 ?
GALR2 agonist: -1.6; GALR2 blocker: -3.7; S1P2 agonist: -4.8; S1P2 antag: -3.3

How did O=C(O)c1c(-c2ccccc2)c2oc3ccccc3c2[nH]c1=O do in these assays?
GALR2 agonist: -0.4; GALR2 blocker: 3.8; S1P2 agonist: -5.5; S1P2 antag: 20.6

How did O=C(OCn1ncc(Br)c(Br)c1=O)c1ccc(F)cc1 do in these assays?
GALR2 agonist: -5.1; GALR2 blocker: 79.5*; S1P2 agonist: -2.1; S1P2 antag: 53.8*; GALR2 ant conf: 92.4*; BLA inhib ctr: 94.7*

What do the screens show for `Cc1[nH]c2ccccc2c1/C=C(\C#N)C(=O)NCc1ccccc1`?
GALR2 agonist: 0.1; GALR2 blocker: 32.5*; GALR2 ant conf: 21.8; BLA inhib ctr: 4.5

How did CCN(CC)c1ccc2c(C)c(-c3ccc(N)cc3)c(=O)oc2c1 do in these assays?
GALR2 agonist: 4.3; GALR2 blocker: 14.8

How did COc1ccc(C2C3=C(CCCC3=O)Nc3nc(-c4cc(OC)c(OC)c(OC)c4)nn32)cc1OC (configuration not stated) do in these assays?
GALR2 agonist: -0.1; GALR2 blocker: -0.3; S1P2 agonist: 6.0; S1P2 antag: -7.7

How did Cc1ccc(C(C(=O)NC2CCCCC2)N2CCC3(CC2)OCCO3)cc1 (configuration not stated) do in these assays?
GALR2 agonist: -0.7; GALR2 blocker: -3.7; S1P2 agonist: -2.1; S1P2 antag: -1.9

How did CCNc1nc(NCC)n2c(SCc3ccc(F)cc3)nnc2n1 do in these assays?
GALR2 agonist: -0.9; GALR2 blocker: -7.1; S1P2 agonist: -2.0; S1P2 antag: 3.8

Results for Cn1c(CNC(=O)Nc2cccc(Cl)c2)nnc1SCc1ccccc1 ?
GALR2 agonist: -2.0; GALR2 blocker: 28.5*; S1P2 agonist: -6.7; S1P2 antag: 32.6; GALR2 ant conf: 14.5; BLA inhib ctr: 8.4

Results for COc1ccc(C(=O)c2sc3nc(-c4ccccc4)ccc3c2N)cc1 ?
GALR2 agonist: -1.9; GALR2 blocker: 31.9*; GALR2 ant conf: 41.9*; BLA inhib ctr: 48.7*

Results for CC(C)c1c(C#N)c(N)nc(SCC(=O)c2cc3ccccc3oc2=O)c1C#N ?
GALR2 agonist: 1.5; GALR2 blocker: 1.7

Results for O=c1c(Cl)c(Cl)cnn1Cc1ccccc1Cl ?
GALR2 agonist: 2.1; GALR2 blocker: 62.6*; GALR2 ant conf: 64.4*; BLA inhib ctr: 60.9*
